# Test results from PubChem BioAssay (NCI).
# This is part of a sample that, as a whole, favours compounds with a hit. Of some 79,000 tested, about 15% had one in any assay. Values without a mark were called inactive. Activity calls are given as the source filed them. No stated cut-off is given here; in the data, active means growth inhibition above about 70%; inactive means the rest.
# Legend:
# [1] = NCI Yeast Anticancer Drug Screen. Data for the wt1 strain (AID 149);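 further: 0% = growth of vehicle-treated wt1 cultures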; conditions: S. cerevisiae wt1 strain (SPY 50644) growth inhibition, hits give high values
# Method in brief: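 wt1 yeast, compound-treated; % growth inhibition vs vehicle control.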
# [2] = NCI Yeast Anticancer Drug Screen. Data for the rad50EPP+ strain (AID 151);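 further: 0% = growth of vehicle-treated control cultures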; conditions: S. cerevisiae rad50 mutant strain, hits give high values
# Method in brief: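 One strain with a rad50 alteration (rad50EPP+) was compound-treated, its growth then compared to that of vehicle controls.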
# [3] = NCI Yeast Anticancer Drug Screen. Data for the mgt1 strain (AID 153); conditions: S. cerevisiae mgt1 mutant growth inhibition, hits give high values
# Method in brief: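 After exposure of the mgt1 yeast mutant to compound, growth was measured and reported as inhibition compared with vehicle controls.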
# [4] = NCI Yeast Anticancer Drug Screen. Data for the rad50 strain (AID 155);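 further: 0% = growth of vehicle-only cultures of the same strain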; conditions: S. cerevisiae rad50 strain growth inhibition, hits give high values
# Method in brief: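 Genetically altered yeast (DNA repair pathway); compound treatment; growth inhibition vs vehicle ctrl.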
# [5] = NCI Yeast Anticancer Drug Screen. Data for the mec2-1 strain (AID 157); conditions: S. cerevisiae mec2-1 strain, hits give high values
# Method in brief: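 Test agents were screened against the mec2-1 yeast strain, with defined DNA repair or cell cycle alteration. Growth was scored as inhibition against vehicle-only controls.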
# [6] = NCI Yeast Anticancer Drug Screen. Data for the rad14 strain (AID 159);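 further: 0% = growth of vehicle-treated control cultures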; conditions: S. cerevisiae rad14 strain growth inhibition, hits give high values
# Method in brief: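 Test compounds were applied to a repair-deficient yeast strain. Its growth was then compared with that of cultures given vehicle alone, and inhibition was expressed relative to those controls.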
# [7] = NCI Yeast Anticancer Drug Screen. Data for the sgs1 mgt1 strain (AID 161);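 further: 0% = growth of cultures given vehicle only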; conditions: S. cerevisiae sgs1 mgt1 strain, hits give high values
# Method in brief: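 Inhibition of yeast growth, normalised to vehicle-treated controls, is reported for a strain bearing genetic alterations in DNA damage repair.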
# [8] = NCI Yeast Anticancer Drug Screen. Data for the cln2 rad14 strain (AID 165);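 further: 0% = growth equal to vehicle treated cultures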; conditions: S. cerevisiae cln2 rad14 strain, hits give high values
# Method in brief: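 Growth of compound-exposed yeast (cln2 rad14 genotype) measured and expressed as inhibition relative to vehicle.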
# [9] = NCI Yeast Anticancer Drug Screen. Data for the bub3 strain (AID 167); conditions: S. cerevisiae bub3 mutant strain, hits give high values
# Method in brief: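 Yeast carrying a defined mutation is treated with each compound, and growth is compared with that of vehicle-exposed cells to give inhibition.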
# [10] = NCI Yeast Anticancer Drug Screen. Data for the wt2 strain (AID 169);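 further: 0% = growth of vehicle-treated yeast cultures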; conditions: S. cerevisiae wt2 strain growth inhibition, hits give high values
# Method in brief: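 Genetically defined yeast strains from a DNA-repair/cell-cycle panel were used. Compound-exposed yeast growth was measured, and the inhibition was calculated relative to vehicle treatment.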
# [11] = NCI Yeast Anticancer Drug Screen. Data for the mlh1 strain (AID 171);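 further: 0% = growth of vehicle-treated control cultures of the same strain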; conditions: S. cerevisiae mlh1 strain growth inhibition, hits give high values
# Method in brief: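 Here the genetically defined yeast mutant is grown with each compound, and the extent to which its growth falls below that of vehicle-exposed cells is reported.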
# [12] = NCI Yeast Anticancer Drug Screen. Data for the sgs1 strain (AID 173);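 further: 0% = growth of vehicle-only control cultures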; conditions: S. cerevisiae sgs1 mutant, hits give high values
# Method in brief: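 Relative growth inhibition, referenced to vehicle, was determined in a yeast strain with a defined alteration affecting DNA damage repair or cell cycle control after compound exposure.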
# [13] = NCI Yeast Anticancer Drug Screen. Data for the mlh1 rad18 strain (AID 175); conditions: S. cerevisiae mlh1 rad18 strain growth inhibition, hits give high values
# Method in brief: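 In this whole-cell yeast screen, a strain with altered DNA damage repair is challenged with compound, and its growth is measured against matched vehicle-treated controls.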
# [14] = NCI Yeast Anticancer Drug Screen. Data for the rad18 strain (AID 177); conditions: S. cerevisiae rad18 mutant growth inhibition, hits give high values
# Method in brief: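 Screen uses a yeast strain with a defined lesion in DNA damage repair; compound effect is read as loss of growth compared to untreated vehicle cultures.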
# [15] = at 5.0 µM (retest, dose inferred, filed as 0.5)
# [16] = at 50.0 µM (retest, dose inferred, filed as 5.0)
smiles,measurement,setting,value
C[Si](C)(C)Cc1ccccc1C(=O)O,growth inhibition,[1]; at 1.2 µM,1%
same,growth inhibition,[1]; at 3.7 µM,1%
same,growth inhibition,[1]; at 11.0 µM,4%
same,growth inhibition,[1]; at 33.0 µM,38%
same,growth inhibition,[1]; at 100.0 µM,99% (active)
same,growth inhibition,[2]; at 1.2 µM,-2%
same,growth inhibition,[2]; at 3.7 µM,1%
same,growth inhibition,[2]; at 11.0 µM,0%
same,growth inhibition,[2]; at 33.0 µM,4%
same,growth inhibition,[2]; at 100.0 µM,3%
same,growth inhibition,[3]; at 1.2 µM,1%
same,growth inhibition,[3]; at 3.7 µM,6%
same,growth inhibition,[3]; at 11.0 µM,-2%
same,growth inhibition,[3]; at 33.0 µM,15%
same,growth inhibition,[3]; at 100.0 µM,99% (active)
same,growth inhibition,[4]; at 1.2 µM,4%
same,growth inhibition,[4]; at 3.7 µM,9%
same,growth inhibition,[4]; [15],2%
same,growth inhibition,[4]; at 11.0 µM,4%
same,growth inhibition,[4]; at 33.0 µM,56%
same,growth inhibition,[4]; [16],80% (active)
same,growth inhibition,[4]; at 50.0 µM,97.7% (active)
same,growth inhibition,[4]; at 100.0 µM,98% (active)
same,growth inhibition,[5]; at 1.2 µM,4%
same,growth inhibition,[5]; at 3.7 µM,4%
same,growth inhibition,[5]; [15],8%
same,growth inhibition,[5]; at 11.0 µM,8%
same,growth inhibition,[5]; at 33.0 µM,29%
same,growth inhibition,[5]; [16],86% (active)
same,growth inhibition,[5]; at 50.0 µM,97% (active)
same,growth inhibition,[5]; at 100.0 µM,98% (active)
same,growth inhibition,[6]; at 1.2 µM,1%
same,growth inhibition,[6]; at 3.7 µM,-4%
same,growth inhibition,[6]; at 11.0 µM,0%
same,growth inhibition,[6]; at 33.0 µM,32%
same,growth inhibition,[6]; at 100.0 µM,99% (active)
same,growth inhibition,[7]; [15],9%
same,growth inhibition,[7]; [16],38%
same,growth inhibition,[7]; at 50.0 µM,97.4% (active)
same,growth inhibition,[8]; [15],33%
same,growth inhibition,[8]; [16],86% (active)
same,growth inhibition,[8]; at 50.0 µM,98% (active)
same,growth inhibition,[9]; at 1.2 µM,6%
same,growth inhibition,[9]; at 3.7 µM,8%
same,growth inhibition,[9]; [15],5%
same,growth inhibition,[9]; at 11.0 µM,2%
same,growth inhibition,[9]; at 33.0 µM,6%
same,growth inhibition,[9]; [16],17%
same,growth inhibition,[9]; at 50.0 µM,97% (active)
same,growth inhibition,[9]; at 100.0 µM,97% (active)
same,growth inhibition,[10]; at 1.2 µM,-1%
same,growth inhibition,[10]; at 3.7 µM,-3%
same,growth inhibition,[10]; at 11.0 µM,-1%
same,growth inhibition,[10]; at 33.0 µM,52%
same,growth inhibition,[10]; at 100.0 µM,99% (active)
same,growth inhibition,[11]; at 1.2 µM,3%
same,growth inhibition,[11]; at 3.7 µM,12%
same,growth inhibition,[11]; at 11.0 µM,3%
same,growth inhibition,[11]; at 33.0 µM,42%
same,growth inhibition,[11]; at 100.0 µM,99% (active)
same,growth inhibition,[12]; at 1.2 µM,-1%
same,growth inhibition,[12]; at 3.7 µM,1%
same,growth inhibition,[12]; at 11.0 µM,5%
same,growth inhibition,[12]; at 33.0 µM,65%
same,growth inhibition,[12]; at 100.0 µM,99% (active)
same,growth inhibition,[13]; [15],-2%
same,growth inhibition,[13]; [16],83% (active)
same,growth inhibition,[13]; at 50.0 µM,98.2% (active)
same,growth inhibition,[14]; at 1.2 µM,2%
same,growth inhibition,[14]; at 3.7 µM,3%
same,growth inhibition,[14]; at 11.0 µM,1%
same,growth inhibition,[14]; at 33.0 µM,65%
same,growth inhibition,[14]; at 100.0 µM,97% (active)
